PubChem BioAssay (Tox21)
Results filed as inconclusive are left out. A call without a number means that no potency is given here. Unmarked numbers belong to inactive results. Active and inactive are the calls of the source. Calls come from the whole dose curve; as a rule, active = well fitted cell-killing curve with a large enough effect in the repeat runs; inconclusive = weak or mixed curves, or effect the other way; inactive = flat fitted curve, though single readings scatter.

Tests used:
[1] = cAMP Responsive Elements (CRE) small molecule antagonists, cell-based qHTS assay: qHTS cell viability counter screen (AID 2060913); conditions: CRE-bla HEK293T viability, CellTiter-Glo luminescence, 5 h; series mostly up to 92.4 µM; note: nearly all actives have a fitted effect of over 40% in size
In short: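 Cytotoxicity read in the same wells as the CRE-bla HEK293T antagonist assay: after 3 h compound with 0.25 uM NKH477 final and 2 h beta-lactamase substrate, CellTiter-Glo luminescence measured.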

[2] = cAMP Responsive Elements (CRE) small molecule agonists, cell-based qHTS assay: qHTS cell viability counter screen (AID 2060914); conditions: CRE-bla HEK293T viability, CellTiter-Glo luminescence, 5 h; series mostly up to 92.4 µM;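 note: viability read after 3 h of compound exposure; nearly all actives have a fitted effect of over 50% in size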
In short: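 Cells are seeded and incubated 18 h, treated with compounds in DMSO for 3 h, read for the bla reporter, then given CellTiter-Glo; luminescence is measured after 30 min at room temperature.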
Potency is the fitted concentration of half-maximal effect.

Row | SMILES | Potency [1] | Potency [2] | viability change, negative = cytotoxic [1] | activity change, negative = cytotoxicity [2]
1 | COc1ccccc1N1CCN(CCCNc2cc(=O)n(C)c(=O)n2C)CC1 | inactive | inactive | – | –
2 | C=Cc1ccc(OC(C)=O)cc1 | inactive | inactive | – | –
3 | CC(C)=CCO | inactive | inactive | – | –
4 | O=C(O)c1cc(Cl)cc([N+](=O)[O-])c1Cl | inactive | inactive | – | –
5 | CC(=O)OCc1ccccc1 | inactive | inactive | – | –
6 | O=C1OC(=O)C2CCCCC12 (stereo unspecified) | inactive | inactive | – | –
7 | CC(=O)Nc1ccc(S(N)(=O)=O)cc1 | inactive | inactive | – | –
8 | O=C1c2ccccc2S(=O)(=O)N1CCCCN1CCN(c2ncccn2)CC1 | inactive | inactive | – | –
9 | C=C(C)C(=O)OCCOP(=O)(O)O | inactive | inactive | – | –
10 | S=C(S)NCCNC(=S)S | inactive | inactive | – | –
11 | CCOC(=O)C(C)C(C)=O (stereo unspecified) | inactive | inactive | – | –
12 | CO[Si](OC)(OC)c1ccccc1 | inactive | inactive | – | –
13 | C=CCSCC1Nc2cc(Cl)c(S(N)(=O)=O)cc2S(=O)(=O)N1 (stereo unspecified) | inactive | inactive | – | –
14 | CCCCOC(=O)/C=C\C(=O)OCCCC | inactive | inactive | – | –
15 | COC(=O)/C=C(\C)CCC=C(C)C | inactive | inactive | – | –
16 | CC(C)CCC(=O)CCC(C)C | inactive | inactive | – | –
17 | CC(O)(P(=O)(O)O)P(=O)(O)O | inactive | inactive | – | –
18 | COc1cc([C@@H]2c3cc4c(cc3[C@@H](O[C@@H]3O[C@@H]5CO[C@@H](C)O[C@H]5[C@H](O)[C@H]3O)[C@H]3COC(=O)[C@H]23)OCO4)cc(OC)c1O | inactive | inactive | – | –
19 | CCC1OCC(COc2ccc(Oc3ccccc3)cc2)O1 (stereo unspecified) | inactive | inactive | – | –
20 | FC(F)(F)c1ccccc1 | inactive | inactive | – | –
21 | Clc1cccc(Cl)c1NC1=NCCN1 | inactive | inactive | – | –

Row | SMILES | Potency [1] | Potency [2] | viability change, negative = cytotoxic [1] | activity change, negative = cytotoxicity [2]
22 | COC(CC(C)CCCC(C)(C)O)OC (stereo unspecified) | inactive | inactive | – | –
23 | O=NN(CCCl)C(=O)NCCCl | inactive | inactive | – | –
24 | O=C(OCc1ccccc1)C(=O)OCc1ccccc1 | inactive | inactive | – | –
25 | O=C(O)c1cn(C2CC2)c2cc(Cl)c(F)cc2c1=O | inactive | inactive | – | –
26 | C[C@]12CCC(=O)C=C1CC[C@@H]1[C@@H]2C(=O)C[C@@]2(C)[C@H]1CC[C@]2(O)C(=O)CO | inactive | inactive | – | –
27 | Nc1nnc(-c2cccc(Cl)c2Cl)c(N)n1 | inactive | inactive | – | –
28 | NC1CCCCC1 | inactive | inactive | – | –
29 | CCCCCCCO | inactive | inactive | – | –
30 | CC(O)C1CCCCC1 (stereo unspecified) | inactive | inactive | – | –
31 | Cc1cc(C)n(CO)n1 | inactive | inactive | – | –
32 | C#C[C@]1(OC(C)=O)CC[C@H]2[C@@H]3CCC4=C/C(=N/O)CC[C@@H]4[C@H]3CC[C@@]21CC | inactive | inactive | – | –
33 | O=C(Oc1ccccc1)c1ccc(O)cc1 | inactive | inactive | – | –
34 | C=Cc1ccccc1 | inactive | inactive | – | –
35 | C[N+](C)(C)CCCCCC[N+](C)(C)C | inactive | inactive | – | –
36 | C/C=C(\C)C=O | inactive | inactive | – | –
37 | CCc1oc2ccccc2c1C(=O)c1cc(Br)c(O)c(Br)c1 | inactive | inactive | – | –
38 | CCCc1nn(C)c2c(=O)[nH]c(-c3cc(S(=O)(=O)N4CCN(C)CC4)ccc3OCC)nc12 | inactive | inactive | – | –
39 | OCC(O)CS (stereo unspecified) | inactive | inactive | – | –
40 | OC(CN1CCC(Cc2ccc(F)cc2)CC1)c1ccc(Cl)cc1 (stereo unspecified) | inactive | inactive | – | –
41 | CC(C)CC(=O)OCc1ccccc1 | inactive | inactive | – | –
42 | CC(C)CCCCCCOC(=O)CCCCC(=O)OCCCCCCC(C)C | inactive | inactive | – | –

Row | SMILES | Potency [1] | Potency [2] | viability change, negative = cytotoxic [1] | activity change, negative = cytotoxicity [2]
43 | O=P(c1ccccc1)(c1ccccc1)c1ccccc1 | inactive | inactive | – | –
44 | CCOCN(C(=O)CS(=O)(=O)O)c1c(C)cccc1CC | inactive | inactive | – | –
45 | CC(C)OB(OC(C)C)OC(C)C | inactive | inactive | – | –
46 | Cc1ccc2nc(N)[nH]c(=O)c2c1Sc1ccncc1 | inactive | inactive | – | –
47 | O=C(O)Cc1cccc(-c2cc(CCCCCCc3ccc(O[C@H]4O[C@H](CO)[C@@H](O)[C@H](O)[C@@H]4O)c(-c4cccc(CC(=O)O)c4)c3)ccc2O[C@H]2O[C@H](CO)[C@@H](O)[C@H](O)[C@@H]2O)c1 | – | – | 1.99% [at 0.349 µM] | 10.9% [at 0.349 µM]
48 | CC1=C(/C=C/C(C)=C/C=C/C(C)=C\C=O)C(C)(C)CCC1 | inactive | inactive | – | –
49 | COC(=O)Cc1cccc2ccccc12 | inactive | inactive | – | –
50 | O=C1CCCCCCCCCCOCCCCO1 | inactive | inactive | – | –
51 | COc1cc(-c2nc(NC(=O)c3cc4cc(C)cc(C)c4n3CC(=O)O)sc2CCC2CCCCC2)c(OC)cc1Cl | 25 µM (active) | 25 µM (active) | – | –
52 | Cc1ccc(O)c(C(=O)c2ccccc2)c1 | inactive | inactive | – | –
53 | CC[C@]1(O)C[C@H]2CN(CCc3c([nH]c4ccccc34)[C@@](C(=O)OC)(c3cc4c(cc3OC)N(C=O)[C@H]3[C@@](O)(C(=O)OC)[C@H](OC(C)=O)[C@]5(CC)C=CCN6CC[C@]43[C@@H]65)C2)C1 | inactive | inactive | – | –
54 | O=C(Cl)c1ccc(C(=O)Cl)cc1 | inactive | inactive | – | –
55 | OC[C@@H](O)[C@@H](O)[C@H](O)[C@H](O)CO | inactive | inactive | – | –
56 | O=C(O)CN(CCOCCOCCN(CC(=O)O)CC(=O)O)CC(=O)O | – | – | -0.164% [at 0.349 µM] | -3.94% [at 0.349 µM]
57 | c1coc(Cn2cccc2)c1 | inactive | inactive | – | –
58 | COC(=O)C1=C(C)NC(C)=C(C(=O)OCC(C)C)C1c1ccccc1[N+](=O)[O-] (stereo unspecified) | inactive | inactive | – | –
59 | COCCCN1CCC(NC(=O)c2cc(Cl)c(N)c3c2OCC3)CC1 | inactive | inactive | – | –
60 | O=c1n(CC2CO2)c(=O)n(CC2CO2)c(=O)n1CC1CO1 (stereo unspecified) | inactive | inactive | – | –
61 | CCCOCC(C)O (stereo unspecified) | inactive | inactive | – | –
62 | CCN(C(=O)N(CC)c1ccccc1)c1ccccc1 | inactive | inactive | – | –
63 | COc1nc(C)nc(N)n1 | inactive | inactive | – | –
